Measured values published in PubChem BioAssay (Tox21).
Results filed as inconclusive are left out. Active and inactive are the calls of the source. Unless noted, calls follow the shape of the full dose curve.

Assays:
[1] = Nuclear factor erythroid 2-related factor 2/antioxidant responsive element (Nrf2/ARE) small molecule agonists: qHTS cell viability counter screen in human keratinocytes (AID 1919968; active = well fitted curve in the direction sought with a large enough effect in the repeat runs; an effect the other way counts as inactive or inconclusive; also: nearly all actives have a fitted effect of over 55% in size; also: potency is read from the fitted curve at half-maximal effect)
Outline: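 Viability counter-screen: KeratinoSens reporter cells, DMSO-delivered compounds, 23 h at 37 C, CellTiter-Fluor fluorescence.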

[2] = Nuclear factor erythroid 2-related factor 2/antioxidant responsive element (Nrf2/ARE) small molecule agonists: luciferase reporter gene qHTS assay in human keratinocytes (AID 1919969); also: nearly all actives have a fitted effect of over 35% in size; also: potency is read from the fitted curve at half-maximal effect
[3] = biological target: KiSS-1 receptor (Homo sapiens) (UniProt Q969F8); test: Human kisspeptin (KISS1R) small molecule agonists, calcium flux assay in KISS1R-HEK293 cells (AID 1920064; active = well fitted curve in the direction sought with a large enough effect in the repeat runs; an effect the other way counts as inactive or inconclusive)
KiSS-1 receptor (Homo sapiens), sequence (Q969F8 whole entry, looked up): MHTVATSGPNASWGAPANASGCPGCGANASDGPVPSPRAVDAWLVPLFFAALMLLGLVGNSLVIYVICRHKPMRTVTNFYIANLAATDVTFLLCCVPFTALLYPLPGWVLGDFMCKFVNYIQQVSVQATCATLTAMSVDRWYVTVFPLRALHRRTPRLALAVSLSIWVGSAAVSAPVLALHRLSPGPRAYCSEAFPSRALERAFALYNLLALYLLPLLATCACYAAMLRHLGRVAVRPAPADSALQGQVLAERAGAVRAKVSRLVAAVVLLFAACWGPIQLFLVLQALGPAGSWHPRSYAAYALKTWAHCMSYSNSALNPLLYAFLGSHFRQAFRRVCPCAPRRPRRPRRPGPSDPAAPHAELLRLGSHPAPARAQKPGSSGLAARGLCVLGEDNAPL
Outline: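 Intracellular calcium mobilization in KISS1R-HEK293 cells was recorded by fluorescence (Ex/Em 480/540) for 3 min following compound addition to cells pre-loaded 1 h with calcium dye.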

[4] = G protein-coupled receptor (GPCR) small molecule agonists, calcium flux assay: HEK293 wild type cell line counter screen (AID 1920065)
Outline: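 In this agonist-mode screen, ATP is the positive control and DMSO the vehicle. Cells grow 18 h before a 1 h dye incubation at 37 C; signal is taken at Ex/Em 480/540 over 3 min.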

[5] = p53 small molecule agonists, cell-based qHTS assay with rat liver microsomes (AID 1963578)
Outline: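 Agonist mode in p53RE-bla reporter cells, with compounds co-incubated 16 h at 37 C alongside 0.5 mg/mL rat liver microsomes and 0.5 mg/mL NADPH (final), followed by a 2 h LiveBLAzer detection step.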

[6] = p53 small molecule agonists, cell-based qHTS assay with human liver microsomes: qHTS cell viability counter screen (AID 1963579); also: nearly all actives have a fitted effect of over 45% in size
Outline: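 Metabolically activated exposure: compounds, human liver microsomes and NADPH (0.5 mg/mL final apiece) were added to p53RE-bla cells seeded 5 h earlier, left 16 h at 37 C, and then assessed for viability by CellTiter-Glo luminescence.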

[7] = p53 small molecule agonists, cell-based qHTS assay with rat liver microsomes: qHTS cell viability counter screen (AID 1963580); also: nearly all actives have a fitted effect of over 45% in size; also: potency is read from the fitted curve at half-maximal effect
Outline: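 In HCT-116 cells carrying a p53 response element-bla reporter, compounds were metabolically activated in situ by rat liver microsomes with NADPH over 16 h. Cell ATP content then served as the cytotoxicity measure.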

[8] = p53 small molecule agonists, cell-based qHTS assay: qHTS cell viability counter screen (AID 1963581); also: nearly all actives have a fitted effect of over 45% in size
Outline: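 Compounds are pinned onto HCT-116 p53RE-bla cells and left 16 h at 37 C. Following the reporter FRET read, ATP is quantified by CellTiter-Glo luminescence after 30 min at room temperature.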

[9] = p53 small molecule agonists, cell-based qHTS assay (AID 1963582; active = well fitted activation curve with a large enough effect in the signal ratio in the repeat runs, not every such curve was filed as active; the % refers to the signal ratio; also: potency is read from the fitted curve at half-maximal effect)
Outline: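 Agonist activity was scored from beta-lactamase FRET fluorescence in p53RE-bla cells treated 16 h at 37 C with compounds in DMSO, substrate incubation being 2 h at room temperature.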

[10] = biological target: 5-hydroxytryptamine receptor 2A (Homo sapiens) (UniProt P28223); test: 5-hydroxytryptamine receptor 2A (HTR2A) small molecule antagonists, cell-based qHTS assay (AID 1963586); also: nearly all actives have a fitted effect of over 45% in size
5-hydroxytryptamine receptor 2A (Homo sapiens), sequence (P28223 whole entry, looked up): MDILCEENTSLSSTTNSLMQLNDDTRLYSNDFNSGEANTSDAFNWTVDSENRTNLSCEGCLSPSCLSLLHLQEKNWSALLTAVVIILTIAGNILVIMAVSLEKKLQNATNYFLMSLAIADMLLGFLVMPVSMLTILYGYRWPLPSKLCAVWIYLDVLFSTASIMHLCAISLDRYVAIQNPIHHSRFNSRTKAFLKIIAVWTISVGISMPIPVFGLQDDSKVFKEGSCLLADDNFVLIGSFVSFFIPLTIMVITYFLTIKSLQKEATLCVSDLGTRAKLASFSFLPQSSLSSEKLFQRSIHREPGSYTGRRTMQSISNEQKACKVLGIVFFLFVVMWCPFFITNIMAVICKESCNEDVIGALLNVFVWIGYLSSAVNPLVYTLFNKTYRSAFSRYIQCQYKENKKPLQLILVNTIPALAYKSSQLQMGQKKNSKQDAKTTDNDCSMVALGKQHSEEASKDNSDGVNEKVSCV
Outline: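 Antagonist-mode intracellular calcium assay: DOI (4 nM) added after 5 min compound pre-incubation at room temperature to dye-loaded HTR2A-CHO cells. Fluorescence followed for 3 min, sampled every second.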

[11] = biological target: 5-hydroxytryptamine receptor 2A (Homo sapiens) (UniProt P28223); test: 5-hydroxytryptamine receptor 2A (HTR2A) small molecule agonists, cell-based qHTS assay (AID 1963587); also: nearly all actives have a fitted effect of over 30% in size; also: potency is read from the fitted curve at half-maximal effect
Outline: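 HTR2A-CHO cells, plated 18 h at 37 C/5% CO2, dye-loaded 1 h at 37 C; compounds in DMSO added by pin tool (agonist mode). Intracellular calcium flux read as kinetic fluorescence on FDSS over 2 min at 1 s intervals.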

[12] = biological target: Muscarinic acetylcholine receptor M1 (Homo sapiens) (UniProt P11229); test: Cholinergic receptor muscarinic 1 (CHRM1) small molecule antagonists, cell-based qHTS assay (AID 1963588); also: nearly all actives have a fitted effect of over 40% in size; also: potency is read from the fitted curve at half-maximal effect
Muscarinic acetylcholine receptor M1 (Homo sapiens), sequence (P11229 whole entry, looked up): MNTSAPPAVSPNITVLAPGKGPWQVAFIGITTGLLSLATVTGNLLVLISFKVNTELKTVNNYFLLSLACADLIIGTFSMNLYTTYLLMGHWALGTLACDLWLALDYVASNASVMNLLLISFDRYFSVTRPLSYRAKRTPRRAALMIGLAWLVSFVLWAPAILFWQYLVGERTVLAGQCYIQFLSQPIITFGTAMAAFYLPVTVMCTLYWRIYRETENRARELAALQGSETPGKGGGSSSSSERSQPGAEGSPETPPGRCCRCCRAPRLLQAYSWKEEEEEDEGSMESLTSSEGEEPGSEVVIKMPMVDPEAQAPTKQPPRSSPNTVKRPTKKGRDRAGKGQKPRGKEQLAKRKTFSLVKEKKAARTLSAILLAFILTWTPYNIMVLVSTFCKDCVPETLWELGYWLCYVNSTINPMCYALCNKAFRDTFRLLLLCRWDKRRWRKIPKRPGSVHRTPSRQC
Outline: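 CHRM1-CHO calcium-flux assay, antagonist mode. Cells were seeded 18 h, dye-loaded 1 h at 37 C and given compound for 5 min at RT, then acetylcholine was added at 50nM. FDSS fluorescence was read 3 min; 15 concentrations, three runs.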

[13] = biological target: Muscarinic acetylcholine receptor M1 (Homo sapiens) (UniProt P11229); test: Cholinergic receptor muscarinic 1 (CHRM1) small molecule agonists, cell-based qHTS assay (AID 1963589); also: nearly all actives have a fitted effect of over 35% in size
Outline: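 Stable CHRM1-CHO cells (human receptor) were incubated 18 h, dye-loaded for 1 h at 37 C and exposed to test compounds for agonist activity, with calcium-dependent fluorescence followed kinetically.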

[14] = biological target: Gonadotropin-releasing hormone receptor (Homo sapiens) (UniProt P30968); test: Human gonadotropin-releasing hormone receptor (GnRHR) small molecule agonists, calcium flux assay in GnRHR-HEK293 cells (AID 1920063); also: nearly all actives have a fitted effect of over 35% in size; also: potency is read from the fitted curve at half-maximal effect
Gonadotropin-releasing hormone receptor (Homo sapiens), sequence (P30968 whole entry, looked up): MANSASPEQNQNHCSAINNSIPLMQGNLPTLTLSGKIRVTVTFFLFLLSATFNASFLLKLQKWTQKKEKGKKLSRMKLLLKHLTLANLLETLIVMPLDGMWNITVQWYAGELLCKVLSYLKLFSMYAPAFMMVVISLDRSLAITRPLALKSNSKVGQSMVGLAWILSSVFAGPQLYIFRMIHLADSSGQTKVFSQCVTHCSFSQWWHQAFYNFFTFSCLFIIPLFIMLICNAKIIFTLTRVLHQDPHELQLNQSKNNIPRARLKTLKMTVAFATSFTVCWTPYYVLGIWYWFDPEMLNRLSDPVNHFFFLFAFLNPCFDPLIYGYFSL
Outline: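 Tox21-format agonist screen using human GnRHR-expressing HEK293 cells and a fluorescent calcium dye; kinetic 3-min fluorescence reading after compound addition, 15-point concentration series run in triplicate.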

[15] = cAMP Responsive Elements (CRE) small molecule antagonists, cell-based qHTS assay (AID 1963591; active = well fitted inhibition curve with a large enough effect in the signal ratio in the repeat runs, not every such curve was filed as active; the % refers to the signal ratio)
Outline: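 qHTS in CRE-bla HEK 293T cells: compound in DMSO, then 0.25 uM NKH477 (final), 3 h at 37 °C/5% CO2; beta-lactamase FRET read-out after 2 h substrate incubation.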

[16] = biological target: Beta-2 adrenergic receptor (Homo sapiens) (UniProt P07550); test: Adrenergic beta2 receptor (ADRB2) small molecule antagonists, cell-based qHTS assay (AID 1963592); also: series mostly up to about 92 µM; nearly all actives have a fitted effect of over 50% in size
Beta-2 adrenergic receptor (Homo sapiens), sequence (P07550 whole entry, looked up): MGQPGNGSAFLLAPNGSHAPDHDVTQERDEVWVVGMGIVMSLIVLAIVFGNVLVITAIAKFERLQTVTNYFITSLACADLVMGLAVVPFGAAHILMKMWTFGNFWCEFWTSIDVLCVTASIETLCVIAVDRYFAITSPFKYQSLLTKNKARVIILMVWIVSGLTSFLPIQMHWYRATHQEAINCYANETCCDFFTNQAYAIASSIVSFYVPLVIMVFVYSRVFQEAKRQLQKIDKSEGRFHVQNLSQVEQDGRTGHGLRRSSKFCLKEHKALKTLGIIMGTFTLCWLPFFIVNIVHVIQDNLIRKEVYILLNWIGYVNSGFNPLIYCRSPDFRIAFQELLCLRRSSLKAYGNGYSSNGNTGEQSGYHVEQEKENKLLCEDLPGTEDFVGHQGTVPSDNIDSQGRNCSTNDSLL
Outline: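 Cells (CHO, stable ADRB2 overexpression) incubated 18-20hr at 37C; compounds added from DMSO; agonist mix (1nM isoproterenol, 100uM IBMX, 25uM Ro-20-1724) added; 0.5hr RT; d2-cAMP and anti-cAMP-cryptate added; 1hr RT; 665/615 nm read.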

[17] = biological target: D(2) dopamine receptor (Homo sapiens) (UniProt P14416); test: Dopamine D2 receptor (DRD2) small molecule antagonists, cell-based qHTS assay (AID 1963595; active = well fitted inhibition curve with a large enough effect in the signal ratio in the repeat runs, with a control signal flat; the % refers to the signal ratio; also: potency is read from the fitted curve at half-maximal effect)
D(2) dopamine receptor (Homo sapiens), sequence (P14416 whole entry, looked up): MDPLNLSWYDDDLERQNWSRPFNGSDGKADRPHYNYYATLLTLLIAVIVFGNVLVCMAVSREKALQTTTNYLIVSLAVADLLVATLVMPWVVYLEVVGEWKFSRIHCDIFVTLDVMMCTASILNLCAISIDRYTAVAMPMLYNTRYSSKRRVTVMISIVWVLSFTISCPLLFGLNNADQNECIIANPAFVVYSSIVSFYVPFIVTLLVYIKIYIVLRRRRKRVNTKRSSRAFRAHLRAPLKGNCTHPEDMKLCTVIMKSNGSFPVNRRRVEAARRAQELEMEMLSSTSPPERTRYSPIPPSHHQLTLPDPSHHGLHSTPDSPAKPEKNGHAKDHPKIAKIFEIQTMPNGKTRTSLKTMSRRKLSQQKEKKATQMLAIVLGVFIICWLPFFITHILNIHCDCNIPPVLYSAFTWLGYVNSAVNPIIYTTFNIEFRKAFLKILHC
Outline: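 Antagonism was scored as restored cAMP in HEK293-DRD2 cells. These cells were stimulated with 200 nM NKH477 and 12 nM quinpirole for 30 min at room temperature, in the presence of 0.1 mM Ro20-1724.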

[18] = cAMP Responsive Elements (CRE) small molecule agonists, cell-based qHTS assay (AID 1963590)
Outline: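 FRET-based beta-lactamase readout (LiveBLAzer B/G, 2 h RT) quantified CRE activation in HEK 293T CRE-bla cells after 3 h treatment with DMSO-dissolved compounds.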

[19] = biological target: D(2) dopamine receptor (Homo sapiens) (UniProt P14416); test: Dopamine D2 receptor (DRD2) small molecule agonists, cell-based qHTS assay (AID 1963594); also: nearly all actives have a fitted effect of over 35% in size
Outline: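 HEK293 cells stably expressing DRD2 were cultured 24 h at 37 C, then given Ro20-1724 (0.1 mM final) and compounds for 10 min at room temperature. NKH477 (200nM) was then added for 30 min. cAMP was read by HTRF.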

[20] = biological target: Beta-2 adrenergic receptor (Homo sapiens) (UniProt P07550); test: Adrenergic beta2 receptor (ADRB2) small molecule agonists, cell-based qHTS assay (AID 1963593);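 also: CHO cells stably overexpressing human ADRB2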
Outline: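 CHO cells stably over-expressing ADRB2 were plated overnight at 37C, then dosed with compounds plus a stimulation mix containing 100uM IBMX and 25uM Ro-20-1724 for 0.5hr at room temperature. cAMP was measured by HTRF competition, 1hr.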

Measured: Potency

CC(NCCC(c1ccccc1)c1ccccc1)c1ccccc1 (stereo not drawn)
active: [1] 26.6 µM | [11] 23.9 µM
not listed: [14] | [15] | [16] | [17] | [18] | [19] | [20]
inactive: all other assays above

CNC1CCCN(c2c(F)cc3c(=O)c(C(=O)O)cn(C4CC4)c3c2OC)C1 (stereo not drawn)
not listed: [3] | [5] | [9] | [18] | [19] | [20]
inactive: all other assays above

COc1cccc2c1C(=O)c1c(O)c3c(c(O)c1C2=O)C[C@@](O)(C(=O)CO)C[C@@H]3O[C@H]1C[C@H](N)[C@H](O[C@@H]2CCCCO2)[C@H](C)O1
inactive: [3] | [4] | [5] | [6] | [8] | [12] | [13] | [18]
active: [1] 9.44 µM | [2] 2.66 µM | [7] 3.97 µM | [9] 1.78 µM | [11] 10.7 µM

O=C(N[C@@H](c1ccccc1)[C@@H]1CCCCN1)c1cccc(C(F)(F)F)c1Cl
inactive: [2] | [4] | [6] | [7] | [12] | [13] | [16] | [19] | [17]
active: [1] 43.3 µM | [14] 38.9 µM

Cc1ccc(S(=O)(=O)C(I)I)cc1
inactive: [5] | [8] | [10] | [16] | [19]
active: [1] 27.3 µM | [2] 6.11 µM | [14] 38.9 µM | [11] 54.9 µM | [12] 18.8 µM | [17] 30.6 µM

OCCN1CCOCC1
not listed: [3] | [5] | [9] | [11] | [20]
inactive: all other assays above

CC(C)Nc1ccc(NC(C)C)c2c1C(=O)c1ccccc1C2=O
not listed: [3] | [5] | [8] | [15] | [19]
inactive: all other assays above

CCCCOCCOCCOCCOCCO
not listed: [3] | [5] | [9] | [15] | [20]
inactive: all other assays above

CCOCC(C)O (stereo not drawn)
not listed: [3] | [5] | [9] | [12]
inactive: all other assays above

Cn1c(=O)c2c(ncn2CC2OCCO2)n(C)c1=O
not listed: [3] | [5] | [9] | [10] | [11] | [12] | [13] | [15]
inactive: all other assays above

N#CCCNCCC#N
not listed: [3] | [5] | [7] | [9] | [12] | [20]
inactive: all other assays above

CC(CO)(CO)[N+](=O)[O-]
not listed: [3] | [4] | [5] | [9]
inactive: all other assays above

CCCCCCCCCCCCCCCCCCNC(=O)OC1CCN(C(=O)OC[C@H](COC(=O)N(Cc2cccc[n+]2CC)C(=O)c2ccccc2OC)OC)CC1
inactive: [2] | [14] | [4] | [6] | [7] | [8] | [10] | [11] | [13] | [19]
active: [1] 10.6 µM

C/C=C/C=C/C=O
active: [2] 60.7 µM
not listed: [3] | [4] | [5] | [9] | [17] | [19] | [20]
inactive: all other assays above

CC(C)(O)c1ccc(C(C)(C)O)cc1
not listed: [3] | [5] | [9] | [15] | [19] | [20]
inactive: all other assays above
